{"source": "PubChem BioAssay AID1438", "about": "(Sanford-Burnham Center for Chemical Genomics, 2008)", "note": "The campaign covered roughly 2,200 compounds. About 45 (2%) were called active. The rule behind the calls is not given here. A selection follows. Entries with a potency or affinity are not part of this list.", "data": [{"target": "Runt-related transcription factor 1 (Homo sapiens) + Core-binding factor subunit beta (Homo sapiens) (UniProt Q01196+Q13951)", "sequence (Q01196 whole entry, looked up, the tested form may be a part)": "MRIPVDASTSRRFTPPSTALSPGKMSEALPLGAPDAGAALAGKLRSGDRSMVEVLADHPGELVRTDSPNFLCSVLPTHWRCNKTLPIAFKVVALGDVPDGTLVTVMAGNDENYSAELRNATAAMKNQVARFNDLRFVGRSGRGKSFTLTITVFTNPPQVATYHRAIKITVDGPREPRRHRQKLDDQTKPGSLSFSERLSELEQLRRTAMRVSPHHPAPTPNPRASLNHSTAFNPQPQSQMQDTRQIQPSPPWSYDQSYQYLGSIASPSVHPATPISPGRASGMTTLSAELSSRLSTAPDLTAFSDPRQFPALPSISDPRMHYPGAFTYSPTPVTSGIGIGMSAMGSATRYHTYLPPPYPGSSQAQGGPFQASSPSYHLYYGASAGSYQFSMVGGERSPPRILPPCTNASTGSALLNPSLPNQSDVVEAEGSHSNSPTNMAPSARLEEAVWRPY", "sequence (Q13951 whole entry, looked up, the tested form may be a part)": "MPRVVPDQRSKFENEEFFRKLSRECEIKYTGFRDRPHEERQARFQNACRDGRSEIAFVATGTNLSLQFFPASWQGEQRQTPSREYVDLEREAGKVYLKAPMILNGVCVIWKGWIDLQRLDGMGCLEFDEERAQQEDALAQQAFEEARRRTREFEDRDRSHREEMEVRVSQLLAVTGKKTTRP", "test": "inhibitors of RUNX1 Runt–CBFb-SMMHC binding, biochemical, TR-FRET (AID 1438)", "conditions": "TR-FRET Runt domain–CBFb-SMMHC binding, at 20 µM, hits give high values", "values": [{"compound": "CCOC(=O)C1=C(CSc2nc3c(cc2C#N)CN(C)CC3)OC(N)=C(C#N)C1c1ccncc1", "note": "(centres undefined)", "inhibition": "35.4% (inactive)"}, {"compound": "Cc1ccccc1OCCn1cc(/C=C(\\C#N)C(=O)NCc2ccco2)c2ccccc21", "inhibition": "20.8% (inactive)"}, {"compound": "O=C(O)c1ccc(N=c2oc3cc(O)ccc3cc2C(=O)NCc2ccccc2)cc1", "inhibition": "-1.1% (inactive)"}, {"compound": "COc1ccccc1-n1c(SCc2cc(=O)oc3cc(O)ccc23)nc2ccccc2c1=O", "inhibition": "29.8% (inactive)"}, {"compound": "COc1ccc(-c2cc(C(F)(F)F)n3nc(N)nc3n2)cc1", "inhibition": "25.3% (inactive)"}, {"compound": "Cn1c(=O)nc2n(Cc3ccccc3)c3ccccc3cc-2c1=O", "inhibition": "36.1% (inactive)"}, {"compound": "COc1ccc2nc(Nc3sc4c(c3C(N)=O)CCCC4)sc2c1", "inhibition": "45.1% (inactive)"}, {"compound": "CNc1sc(C(=O)c2cccs2)c(N)c1-c1nc2ccccc2s1", "inhibition": "35.8% (inactive)"}, {"compound": "CCCCNC(=O)c1cc2c(=O)n3cccc(C)c3nc2n(Cc2ccccc2)c1=N", "inhibition": "33.9% (inactive)"}, {"compound": "CCN1CCc2c(C#N)c(N3CCOCC3)nc(NCc3ccccc3)c2C1", "inhibition": "35.4% (inactive)"}, {"compound": "Cc1cccn2c(=O)c3cc(C(=O)NCc4ccco4)c(=N)n(C(C)C)c3nc12", "inhibition": "32.5% (inactive)"}, {"compound": "CN(C)c1cccc(C(=O)OCc2cc(=O)oc3cc(O)ccc23)c1", "inhibition": "47.5% (inactive)"}, {"compound": "c1cc2c(cc1-c1csc(NNC3=NCCCCC3)n1)OCCO2", "inhibition": "-4.3% (inactive)"}, {"compound": "CC(C)OC(=O)c1c2nc3ccccc3nc2n2c1[nH]c(=O)c1ccccc12", "inhibition": "-203% (inactive)"}, {"compound": "CC1CCc2c(sc(Nc3nc4c(F)cccc4s3)c2C(N)=O)C1", "note": "(centres undefined)", "inhibition": "48.6% (inactive)"}, {"compound": "Cc1cc(=O)oc2c(CN3CC(C)OC(C)C3)c(O)c(Cl)cc12", "note": "(centres undefined)", "inhibition": "-12.9% (inactive)"}, {"compound": "Cc1ccc(C2C3=C(CC(C)(C)CC3=O)N(CCN3CCOCC3)C3=C2C(=O)CC(C)(C)C3)cc1", "inhibition": "42.9% (inactive)"}, {"compound": "CCCN1CCc2c(sc(NC(=S)NC(=O)c3ccccc3)c2C#N)C1", "inhibition": "-14.1% (inactive)"}, {"compound": "CCN1C2=C(C(=O)CCC2)C(c2ccc(O)c(Br)c2)C2=C1CCCC2=O", "inhibition": "19.7% (inactive)"}, {"compound": "Cc1ccc(/C=C/C(=O)Nc2cccc3ncccc23)o1", "inhibition": "19.8% (inactive)"}, {"compound": "Clc1ccc(C2=NN(c3ccccc3)C(c3ccco3)C2)cc1", "note": "(centres undefined)", "inhibition": "37.8% (inactive)"}, {"compound": "CCOC(=O)CCc1c(C)c(C#N)c2nc3ccccc3n2c1-n1ccnc1", "inhibition": "-4% (inactive)"}, {"compound": "CCOC(=O)c1cc2c(=O)n3ccccc3nc2n(Cc2ccco2)c1=NC(=O)c1cccc(OC)c1", "inhibition": "-10.1% (inactive)"}, {"compound": "Nc1ccc2c(C(F)(F)F)cc(=O)oc2c1", "inhibition": "18.1% (inactive)"}, {"compound": "N#Cc1c(NCCO)nc(NCc2ccccc2)c2c1CCN(Cc1ccccc1)C2", "inhibition": "48.5% (inactive)"}, {"compound": "COCCCNC(=S)NCCCNc1nc2cc(C)cc(C)c2cc1C#N", "inhibition": "-6.6% (inactive)"}, {"compound": "CNC(=O)/C(C#N)=C/c1c(N(Cc2ccccc2)Cc2ccccc2)nc2c(C)cccn2c1=O", "inhibition": "-14.8% (inactive)"}, {"compound": "CCOC(=O)c1cc2c(=O)n3cccc(C)c3nc2n(CC(C)C)c1=NC(=O)c1ccco1", "inhibition": "-5.3% (inactive)"}, {"compound": "COc1ccc(C2c3ccc(O)cc3Oc3ncn(CC(C)C)c(=N)c32)cc1", "note": "(centres undefined)", "inhibition": "-6.8% (inactive)"}, {"compound": "O=C(O)c1c2c(nc3ccccc13)/C(=C/c1ccc(O)cc1)CC2", "inhibition": "-6.6% (inactive)"}, {"compound": "CN1CCc2cc3c(c4c2[C@H]1[C@H](O)c1ccccc1-4)OCO3", "inhibition": "18.4% (inactive)"}, {"compound": "C=CCNC(=O)/C(C#N)=C/c1c(N(Cc2ccccc2)Cc2ccccc2)nc2ccccn2c1=O", "inhibition": "19.2% (inactive)"}, {"compound": "CCOC(=O)C1=C(CSc2nc3c(cc2C#N)CN(C)CC3)OC(N)=C(C#N)C1c1ccc(F)cc1", "note": "(centres undefined)", "inhibition": "22.5% (inactive)"}, {"compound": "CCn1c(O)c(C=Nc2ccccc2)sc1=S", "inhibition": "-3.7% (inactive)"}, {"compound": "COc1ccc(N2C3=C(C(=O)CC(C)(C)C3)C(c3cnn(C)c3)C3=C2CC(C)(C)CC3=O)cc1", "inhibition": "-7.6% (inactive)"}, {"compound": "COc1ccc(CCn2c(=N)c(C(=O)NCc3ccco3)cc3c(=O)n4cccc(C)c4nc32)cc1", "inhibition": "21.9% (inactive)"}, {"compound": "O=c1cc(-c2ccc(O)cc2)oc2cc(O)c(C3OC(CO)C(O)C(O)C3O)c(O)c12", "note": "(centres undefined)", "inhibition": "-6.5% (inactive)"}, {"compound": "C=CCn1c(=N)c(C(=O)NCCCOC)cc2c(=O)n3cccc(C)c3nc21", "inhibition": "2.9% (inactive)"}, {"compound": "CCn1c(=N)c(S(=O)(=O)c2ccccc2)cc2c(=O)n3ccccc3nc21", "inhibition": "-19.8% (inactive)"}, {"compound": "N#C/C(=C(/O)CCCl)c1ccccn1", "inhibition": "-8% (inactive)"}, {"compound": "CC(=O)Nc1nc2n(n1)C(c1ccc(Cl)cc1)C=C(C)N2", "note": "(centres undefined)", "inhibition": "45.7% (inactive)"}, {"compound": "C=CCNc1nc(NCc2ccccc2)c(C#N)c2c1CN(C)CC2", "inhibition": "31.3% (inactive)"}, {"compound": "CC(=O)c1c(N2CCN(C)CC2)nc(=S)n(Cc2ccccc2)c1C", "inhibition": "15.7% (inactive)"}, {"compound": "N#Cc1c(N)n(-c2cccc(C(=O)O)c2)c2nc3ccccc3nc12", "inhibition": "-8.2% (inactive)"}, {"compound": "CCc1cc2c(COC(=O)c3c(C)noc3C)cc(=O)oc2cc1O", "inhibition": "-33.2% (inactive)"}, {"compound": "CC(C)Cn1c(N)c(C(=O)NCc2cccs2)c2nc3ccccc3nc21", "inhibition": "17% (inactive)"}, {"compound": "CN(C)c1nc(-c2cccs2)cc(C(F)(F)F)c1C#N", "inhibition": "-6.2% (inactive)"}, {"compound": "COc1cc(N2C(=O)C=CC2=O)c(OC)cc1Cl", "inhibition": "-8.5% (inactive)"}, {"compound": "O=c1[nH]c2ccccc2n2c(-c3ccccc3)nnc12", "inhibition": "84.1% (active)"}, {"compound": "Cc1cccn2c(=O)c3cc(C#N)c(=NC(=O)c4ccco4)n(Cc4ccco4)c3nc12", "inhibition": "-9.7% (inactive)"}, {"compound": "O=C(O)CSc1c2c(nc3cc(C(=O)N4CCOCC4)ccc13)CCCC2", "inhibition": "-4.9% (inactive)"}, {"compound": "COCCCn1c(=NC(=O)c2ccncc2)c(C#N)cc2c(=O)n3cccc(C)c3nc21", "inhibition": "14% (inactive)"}, {"compound": "O=c1c2ccccc2sn1-c1nccs1", "inhibition": "-7% (inactive)"}, {"compound": "NS(=O)(=O)c1ccc(NC(=O)COC(=O)c2c3c(nc4ccccc24)/C(=C\\c2ccc4c(c2)OCO4)CCC3)cc1", "inhibition": "-24.4% (inactive)"}, {"compound": "CCCNC(=O)Cn1sc2nc(C)cc(C)c2c1=O", "inhibition": "-3.9% (inactive)"}, {"compound": "C=CCOc1ccc(C2C(C#N)=C(N)N(Nc3ccccc3)C3=C2C(=O)CCC3)cc1OC", "note": "(centres undefined)", "inhibition": "32.3% (inactive)"}, {"compound": "CC(=O)N1c2ccccc2C2(O)N=C(C)SC12", "note": "(centres undefined)", "inhibition": "28.9% (inactive)"}, {"compound": "C=CCNc1sc(C(=O)c2cccs2)c(N)c1C#N", "inhibition": "-0.1% (inactive)"}, {"compound": "CCOC(=O)C1=C(CSc2nc3c(cc2C#N)CN(C)CC3)OC(N)=C(C#N)C1c1ccccc1", "note": "(centres undefined)", "inhibition": "29.2% (inactive)"}, {"compound": "COc1nc(N)c(S(=O)(=O)c2ccccc2)cc1C#N", "inhibition": "8.9% (inactive)"}, {"compound": "CCOC(=O)c1cc2c(=O)n3ccccc3nc2n(Cc2ccco2)c1=NC(=O)c1ccc(OC)cc1", "inhibition": "-16.9% (inactive)"}, {"compound": "CCCOc1c(Br)cc(C2C3=C(CCCC3=O)N(CC)C3=C2C(=O)CCC3)cc1OC", "inhibition": "-13.6% (inactive)"}, {"compound": "COc1ccc(CNC(=O)c2cc3c(=O)n4ccccc4nc3n(Cc3cccnc3)c2=N)cc1", "inhibition": "29.1% (inactive)"}, {"compound": "CC(C)OCCCn1c(=N)c(C(N)=S)cc2c(=O)n3ccccc3nc21", "inhibition": "49.7% (inactive)"}, {"compound": "Cc1cccn2c(=O)c3cc(C(N)=S)c(=N)n(CCCN4CCOCC4)c3nc12", "inhibition": "-11.3% (inactive)"}, {"compound": "CC1=CC(c2ccccc2)n2nc(NS(=O)(=O)c3ccc(C)cc3)nc2N1", "note": "(centres undefined)", "inhibition": "49.9% (inactive)"}, {"compound": "Cc1c2c(n3c(nc4ccccc43)c1C#N)N(CCCN(C)C)CC2", "inhibition": "-5.5% (inactive)"}, {"compound": "COCCCNC(=S)NCCNc1nc2c(C)c(C)ccc2cc1C#N", "inhibition": "-1.9% (inactive)"}, {"compound": "COCCOC(=O)C1=C(C)NC2=C(C(=O)CC(C)(C)C2)C1c1cccnc1", "note": "(centres undefined)", "inhibition": "35.5% (inactive)"}, {"compound": "CCc1nnc(NC(=O)C2(C)COC(c3ccccc3)OC2)s1", "note": "(centres undefined)", "inhibition": "-7% (inactive)"}, {"compound": "c1ccn2c(c1)nc1c2nc2ccccn21", "inhibition": "8.5% (inactive)"}, {"compound": "CCCCCCc1cc2cc(S(=O)(=O)c3ccc(Cl)cc3)c(=O)oc2cc1O", "inhibition": "12.2% (inactive)"}, {"compound": "c1ccc(-c2onc3cc4c(cc23)OCCO4)cc1", "inhibition": "17.4% (inactive)"}, {"compound": "COc1cc(-c2nnc(SCc3cc(=O)oc4cc(O)c(O)cc34)o2)cc(OC)c1OC", "inhibition": "49.9% (inactive)"}, {"compound": "CC(C)N1CCc2c(sc(NC(=S)NC(=O)c3ccccc3)c2C#N)C1", "inhibition": "21.2% (inactive)"}, {"compound": "N#Cc1c(N)[nH]c(=S)c(C#N)c1-c1ccccc1", "inhibition": "-64.2% (inactive)"}, {"compound": "O=C(c1cc2ccccc2oc1=O)N1CCN(CCc2ccccc2)CC1", "inhibition": "55.2% (active)"}, {"compound": "CSc1nc(NCCCO)c2c3c(sc2n1)CN(C)CC3", "inhibition": "-10.5% (inactive)"}, {"compound": "COCCCNC(=O)c1c(N)n(-c2ccccc2)c2nc3ccccc3nc12", "inhibition": "-6.7% (inactive)"}, {"compound": "O=C(c1ccccc1)c1cnc(Nc2ccc(Cl)c(Cl)c2)s1", "inhibition": "29.7% (inactive)"}, {"compound": "Cc1cccn2c(=O)c3cc(S(=O)(=O)c4ccc(F)cc4)c(=N)n(Cc4ccco4)c3nc12", "inhibition": "-6.5% (inactive)"}, {"compound": "COc1ccccc1NC(=O)c1cc2ccc(O)cc2o/c1=N\\O", "inhibition": "-13.2% (inactive)"}, {"compound": "CCCn1c(=NC(=O)c2c(-c3c(F)cccc3Cl)noc2C)c(C(=O)OCC)cc2c(=O)n3ccccc3nc21", "inhibition": "-16.8% (inactive)"}, {"compound": "COc1ccc(OC)c(N=c2ssnc2Cl)c1", "inhibition": "-11.1% (inactive)"}, {"compound": "COP(=O)(CC(=O)c1ccccc1)CC(=O)c1ccccc1", "inhibition": "-7.7% (inactive)"}, {"compound": "Cn1c(C(=O)NCCC2=CCCCC2)cc2c(=O)n3ccccc3nc21", "inhibition": "34.3% (inactive)"}, {"compound": "O=C(Nc1nccs1)c1ccccc1N=Cc1ccccc1", "inhibition": "49.3% (inactive)"}, {"compound": "CCCN1C2=C(C(=O)CCC2)C(c2ccc(O)c(Br)c2)C2=C1CCCC2=O", "inhibition": "24.4% (inactive)"}, {"compound": "COc1ccc(C2C3=C(CC(C)(C)CC3=O)Nc3c2c(=O)[nH]c2nc(C)nn32)cc1", "note": "(centres undefined)", "inhibition": "17.2% (inactive)"}, {"compound": "CC1(C)CC(=O)C2=C(C1)Nc1ccccc1NC2", "inhibition": "-9.5% (inactive)"}, {"compound": "COc1ccc(OCCn2cc(/C=C(\\C#N)C(=O)NCc3ccco3)c3ccccc32)cc1", "inhibition": "-10.8% (inactive)"}, {"compound": "Cc1ccc(CNC(=O)c2cc3c(=O)n4ccccc4nc3n(CC3CCCO3)c2=N)cc1", "note": "(centres undefined)", "inhibition": "36.3% (inactive)"}, {"compound": "COc1cc(/C=C(\\C#N)C(=O)Nc2cccc3ncccc23)cc(OC)c1OC", "inhibition": "18.6% (inactive)"}, {"compound": "CCOC(=O)c1cc2ccc(OC)cc2oc1=O", "inhibition": "-9.7% (inactive)"}]}]}
